Sequences and labels used below:
B1: CUUACUC (DNA:RNA)
RNA: GGGAGACCGGAAUUCAGAUUGUCCCUUACUCUUAAAUCCCGUCGUAGCCACCA
DNA 1: CAATCTGAATTCCGGTCTCCC
DNA 2: TGGTGGCTACGACGGGATT
B2: AACUUUU (DNA:RNA)
RNA: B1 RNA with C25A, U26A, U27C, A28U, C29U, C31U
DNA 1: CAATCTGAATTCCGGTCTCCC
DNA 2: TGGTGGCTACGACGGGATT
B3: AGUUUGA (DNA:RNA)
RNA: B1 RNA with C25A, U26G, A28U, C29U, U30G, C31A
DNA 1: CAATCTGAATTCCGGTCTCCC
DNA 2: TGGTGGCTACGACGGGATT
B4: UCUACAC (DNA:RNA)
RNA: B1 RNA with C25U, U26C, U30A
DNA 1: CAATCTGAATTCCGGTCTCCC
DNA 2: TGGTGGCTACGACGGGATT
B5: CAUCGCC (DNA:RNA)
RNA: B1 RNA with U26A, A28C, C29G, U30C
DNA 1: CAATCTGAATTCCGGTCTCCC
DNA 2: TGGTGGCTACGACGGGATT
B6: UACCUUG (DNA:RNA)
RNA: B1 RNA with C25U, U26A, U27C, A28C, C29U, C31G
DNA 1: CAATCTGAATTCCGGTCTCCC
DNA 2: TGGTGGCTACGACGGGATT
B7: UUUAACG (DNA:RNA)
RNA: B1 RNA with C25U, C29A, U30C, C31G
DNA 1: CAATCTGAATTCCGGTCTCCC
DNA 2: TGGTGGCTACGACGGGATT
B8: GGUCAAC (DNA:RNA)
RNA: B1 RNA with C25G, U26G, A28C, C29A, U30A
DNA 1: CAATCTGAATTCCGGTCTCCC
DNA 2: TGGTGGCTACGACGGGATT
B9: AUAUCUA (DNA:RNA)
RNA: B1 RNA with C25A, U27A, A28U, C31A
DNA 1: CAATCTGAATTCCGGTCTCCC
DNA 2: TGGTGGCTACGACGGGATT
B10: GUUUAUG (DNA:RNA)
RNA: B1 RNA with C25G, A28U, C29A, C31G
DNA 1: CAATCTGAATTCCGGTCTCCC
DNA 2: TGGTGGCTACGACGGGATT
B11: CCAUAUG (DNA:RNA)
RNA: B1 RNA with U26C, U27A, A28U, C29A, C31G
DNA 1: CAATCTGAATTCCGGTCTCCC
DNA 2: TGGTGGCTACGACGGGATT
B12: GGGUAGA (DNA:RNA)
RNA: GGGAGACCGGAAUUCAGAUUGUCCGGGUAGAUUAAAUCCCGUCGUAGCCACCA
DNA 1: CAATCTGAATTCCGGTCTCCC
DNA 2: TGGTGGCTACGACGGGATT
B13: UAGUAAA (DNA:RNA)
RNA: B12 RNA with G25U, G26A, G30A
DNA 1: CAATCTGAATTCCGGTCTCCC
DNA 2: TGGTGGCTACGACGGGATT
B14: CCGUAUG (DNA:RNA)
RNA: B12 RNA with G25C, G26C, G30U, A31G
DNA 1: CAATCTGAATTCCGGTCTCCC
DNA 2: TGGTGGCTACGACGGGATT
B15: UAGUAUG (DNA:RNA)
RNA: B12 RNA with G25U, G26A, G30U, A31G
DNA 1: CAATCTGAATTCCGGTCTCCC
DNA 2: TGGTGGCTACGACGGGATT
B16: GUAUGUU (DNA:RNA)
RNA: B1 RNA with C25G, U27A, A28U, C29G, C31U
DNA 1: CAATCTGAATTCCGGTCTCCC
DNA 2: TGGTGGCTACGACGGGATT
B17: UAGUAUC (DNA:RNA)
RNA: B12 RNA with G25U, G26A, G30U, A31C
DNA 1: CAATCTGAATTCCGGTCTCCC
DNA 2: TGGTGGCTACGACGGGATT
B18: CCCUAUG (DNA:RNA)
RNA: B1 RNA with U26C, U27C, A28U, C29A, C31G
DNA 1: CAATCTGAATTCCGGTCTCCC
DNA 2: TGGTGGCTACGACGGGATT
B19: GGGGGUA (DNA:RNA)
RNA: B12 RNA with U28G, A29G, G30U
DNA 1: CAATCTGAATTCCGGTCTCCC
DNA 2: TGGTGGCTACGACGGGATT
B20: GGGUAUG (DNA:RNA)
RNA: B12 RNA with G30U, A31G
DNA 1: CAATCTGAATTCCGGTCTCCC
DNA 2: TGGTGGCTACGACGGGATT
B21: GUUAUGU (DNA:RNA)
RNA: B1 RNA with C25G, C29U, U30G, C31U
DNA 1: CAATCTGAATTCCGGTCTCCC
DNA 2: TGGTGGCTACGACGGGATT
B22: UAUCAUA (DNA:RNA)
RNA: B1 RNA with C25U, U26A, A28C, C29A, C31A
DNA 1: CAATCTGAATTCCGGTCTCCC
DNA 2: TGGTGGCTACGACGGGATT
B23: GAAGCUA (DNA:RNA)
RNA: B1 RNA with C25G, U26A, U27A, A28G, C31A
DNA 1: CAATCTGAATTCCGGTCTCCC
DNA 2: TGGTGGCTACGACGGGATT
B24: CAGCUCU (DNA:RNA)
RNA: B1 RNA with U26A, U27G, A28C, C29U, U30C, C31U
DNA 1: CAATCTGAATTCCGGTCTCCC
DNA 2: TGGTGGCTACGACGGGATT
B25: GUAUCAG (DNA:RNA)
RNA: B1 RNA with C25G, U27A, A28U, U30A, C31G
DNA 1: CAATCTGAATTCCGGTCTCCC
DNA 2: TGGTGGCTACGACGGGATT
B26: AGUCGCC (DNA:RNA)
RNA: B1 RNA with C25A, U26G, A28C, C29G, U30C
DNA 1: CAATCTGAATTCCGGTCTCCC
DNA 2: TGGTGGCTACGACGGGATT
B27: UCGGAGC (DNA:RNA)
RNA: B12 RNA with G25U, G26C, U28G, A31C
DNA 1: CAATCTGAATTCCGGTCTCCC
DNA 2: TGGTGGCTACGACGGGATT
B28: AACUUUG (DNA:RNA)
RNA: B1 RNA with C25A, U26A, U27C, A28U, C29U, C31G
DNA 1: CAATCTGAATTCCGGTCTCCC
DNA 2: TGGTGGCTACGACGGGATT
B29: GGUAUCG (DNA:RNA)
RNA: B1 RNA with C25G, U26G, C29U, U30C, C31G
DNA 1: CAATCTGAATTCCGGTCTCCC
DNA 2: TGGTGGCTACGACGGGATT
B30: AAGUAAA (DNA:RNA)
RNA: B12 RNA with G25A, G26A, G30A
DNA 1: CAATCTGAATTCCGGTCTCCC
DNA 2: TGGTGGCTACGACGGGATT
B31: CCCGGUA (DNA:RNA)
RNA: B1 RNA with U26C, U27C, A28G, C29G, C31A
DNA 1: CAATCTGAATTCCGGTCTCCC
DNA 2: TGGTGGCTACGACGGGATT
B32: AAGUAUG (DNA:RNA)
RNA: B12 RNA with G25A, G26A, G30U, A31G
DNA 1: CAATCTGAATTCCGGTCTCCC
DNA 2: TGGTGGCTACGACGGGATT
B33: AAGUAUC (DNA:RNA)
RNA: B12 RNA with G25A, G26A, G30U, A31C
DNA 1: CAATCTGAATTCCGGTCTCCC
DNA 2: TGGTGGCTACGACGGGATT
B34: AGGUAUG (DNA:RNA)
RNA: B12 RNA with G25A, G30U, A31G
DNA 1: CAATCTGAATTCCGGTCTCCC
DNA 2: TGGTGGCTACGACGGGATT
B35: AGGUAUC (DNA:RNA)
RNA: B12 RNA with G25A, G30U, A31C
DNA 1: CAATCTGAATTCCGGTCTCCC
DNA 2: TGGTGGCTACGACGGGATT
B36: CAUAUGU (DNA:RNA)
RNA: B1 RNA with U26A, C29U, U30G, C31U
DNA 1: CAATCTGAATTCCGGTCTCCC
DNA 2: TGGTGGCTACGACGGGATT
B37: CGGUAUG (DNA:RNA)
RNA: B12 RNA with G25C, G30U, A31G
DNA 1: CAATCTGAATTCCGGTCTCCC
DNA 2: TGGTGGCTACGACGGGATT
B38: CGUAUGU (DNA:RNA)
RNA: B1 RNA with U26G, C29U, U30G, C31U
DNA 1: CAATCTGAATTCCGGTCTCCC
DNA 2: TGGTGGCTACGACGGGATT
B39: AGGUAGC (DNA:RNA)
RNA: B12 RNA with G25A, A31C
DNA 1: CAATCTGAATTCCGGTCTCCC
DNA 2: TGGTGGCTACGACGGGATT
B40: CUUAUGU (DNA:RNA)
RNA: B1 RNA with C29U, U30G, C31U
DNA 1: CAATCTGAATTCCGGTCTCCC
DNA 2: TGGTGGCTACGACGGGATT

These results are taken from article PMC9911399, “Two distinct binding modes provide the RNA-binding protein RbFox with extraordinary sequence specificity”.

Substitutions are numbered along the chain they refer to; changes in the protein carry UniProt numbers. Whole data set: some 16,000 sequences, median “ka relative to ugcaugu” near 0.096, cut for the highest 2% near 0.35. The sample holds the highest values, similar sequences and a random draw of the others, so the mix is not that of the screen.

The target in this test is T1, RBFOX1 RRM RbFoxmut (Fox-RRM*) (Homo sapiens, UniProt Q9NWB1 109-208, R118D;E147R;N151S;E152T).
T1 sequence: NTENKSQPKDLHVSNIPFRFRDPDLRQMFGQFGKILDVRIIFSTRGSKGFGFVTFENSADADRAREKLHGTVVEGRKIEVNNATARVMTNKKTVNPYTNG
As to the kind of experiment: EMSA; HiTS-Eq, 1 nM pool, 10 min; buffer printed only for the single-RNA assays: 10 mM Tris pH 7.5, 150 mM NaCl, 3.4 mM EDTA, 0.001% NP-40, 30 C. The settings on record: tags: His6 N-terminal (pET28a); label: 5' 32P. Summed up: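 Relative association constants, normalised to the cognate motif, were derived by comparing read counts of each RNA species with those of the control reaction. The RNA sequenced was the free fraction, separated by 8% native PAGE after a 10 min equilibration in 50 µL of 1 nM 5′-radiolabelled RNA (7 randomized nucleotides) with increasing concentrations of purified wild-type or mutant RbFox RRM.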
(In general: Mobility shift assays separate free from complexed probe on a gel.)
Regarding B1, the binding signal was 0.0513 KA relative to UGCAUGU.

On to B2, for which the binding signal was 0.0643 KA relative to UGCAUGU.

With B3, the binding signal was 0.169 KA relative to UGCAUGU.

Take B4: the binding signal was 0.0553 KA relative to UGCAUGU.

Take B5: the binding signal was 0.125 KA relative to UGCAUGU.

As for B6, the binding signal was 0.1 KA relative to UGCAUGU.

Turning to B7, the binding signal was 0.112 KA relative to UGCAUGU.

Consider B8, for which the binding signal is 0.052 KA relative to UGCAUGU.

Consider B9, for which the binding signal is 0.124 KA relative to UGCAUGU.

With B10, the binding signal was 0.172 KA relative to UGCAUGU.

On to B11, for which the binding signal was 0.123 KA relative to UGCAUGU.

Take B12: the binding signal was 0.134 KA relative to UGCAUGU.

For the molecule B13, the binding signal was 0.117 KA relative to UGCAUGU.

With B14, the binding signal is 0.534 KA relative to UGCAUGU.

Regarding B15, the binding signal is 0.674 KA relative to UGCAUGU.

Regarding B16, the binding signal was 0.497 KA relative to UGCAUGU.

Regarding B17, the binding signal is 0.183 KA relative to UGCAUGU.

B18: the binding signal was 0.101 KA relative to UGCAUGU.

Take B19: the binding signal is 0.137 KA relative to UGCAUGU.

For the molecule B20, the binding signal is 0.93 KA relative to UGCAUGU.

As to B21, the binding signal was 0.268 KA relative to UGCAUGU.

In the case of B22, the binding signal is 0.0784 KA relative to UGCAUGU.

Take B23: the binding signal was 0.0968 KA relative to UGCAUGU.

Turning to B24, the binding signal is 0.0953 KA relative to UGCAUGU.

With B25, the binding signal is 0.229 KA relative to UGCAUGU.

In the case of B26, the binding signal was 0.0636 KA relative to UGCAUGU.

With B27, the binding signal was 0.0837 KA relative to UGCAUGU.

For the molecule B28, the binding signal was 0.0853 KA relative to UGCAUGU.

As to B29, the binding signal is 0.348 KA relative to UGCAUGU.

As for B30, the binding signal is 0.124 KA relative to UGCAUGU.

B31: the binding signal was 0.111 KA relative to UGCAUGU.

For the molecule B32, the binding signal is 0.498 KA relative to UGCAUGU.

For B33, the binding signal was 0.151 KA relative to UGCAUGU.

With B34, the binding signal is 1.01 KA relative to UGCAUGU.

In the case of B35, the binding signal was 0.191 KA relative to UGCAUGU.

In the case of B36, the binding signal was 0.149 KA relative to UGCAUGU.

As for B37, the binding signal was 0.885 KA relative to UGCAUGU.

For the molecule B38, the binding signal was 0.554 KA relative to UGCAUGU.

For the molecule B39, the binding signal is 0.114 KA relative to UGCAUGU.

B40: the binding signal was 0.158 KA relative to UGCAUGU.
